Dicer processing: blocks human Dicer maturation of pre-miR-21. AID 1347074. z-score at 25 µM. cat-ELCCA pre-miR-21 Dicer processing, chemiluminescence; hits give high values. 47,000 compounds, 6% hits; in the data active means z-score above about 3, passing the limit was not always enough;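 further: higher signal means more uncleaved substrate so more Dicer inhibition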
Numbers stand for hits. Only a selection was taken, and hits are over-represented in it overall.

Screening N#CC1=C2N=C(N)c3ccccc3N2C2=C(C(=O)CCC2)C1c1ccc(Cl)cc1 (configuration not stated) returned Dicer processing inactive.
Screening CCOC(=O)c1c(NC(=O)Nc2ccc(C)cc2)sc2c1CCN(C)C2 returned Dicer processing inactive.
For Cc1ccc(S(=O)(=O)Oc2c(Cc3ccccc3)c(=O)n(C)c3ccccc23)cc1 the results were Dicer processing 3.8.
Screening Cc1ccc(OCC(=O)NN)c2c1CCC2 returned Dicer processing inactive.
`C=CCOc1cccc(C(Nc2cccc(C)n2)c2ccc3cccnc3c2O)c1` (configuration not stated) gave Dicer processing inactive.
Screening Cc1cc(Cl)ccc1Oc1ncccc1N returned Dicer processing inactive.
c1cnc(Nc2nc(-c3cccnc3)cs2)nc1 was read as Dicer processing inactive.
For CCOC(=O)C(=CNCCNc1ncccc1C(F)(F)F)C(=O)OCC the results were Dicer processing inactive.
COc1cccc2c1OC(CC(C)C)N1N=C(c3ccccc3O)CC21 (configuration not stated) was read as Dicer processing 8.32.
`COc1cc(C2c3c(oc4ccccc4c3=O)C(=O)N2Cc2ccc(F)cc2)ccc1O` (configuration not stated) gave Dicer processing inactive.
CCOCCOC(=O)C1=C(C)NC2=C(C(=O)CC(c3ccc(Cl)cc3)C2)C1c1ccc(F)cc1 (configuration not stated) was read as Dicer processing 4.2.
O=C(Nc1ccc(-c2nc3ccccc3o2)c(O)c1)c1ccc([N+](=O)[O-])o1 was read as Dicer processing inactive.
For CN(C)/C=C/C(=O)c1ccc(C#N)cc1 the results were Dicer processing inactive.
`CC(C)(C)OC(=O)NCCN1C(=O)CC2(CCCC2)C1=O` gave Dicer processing inactive.
CCSc1nc2c(c(=O)n1CC)C1(CCCC1)Cc1ccccc1-2 was read as Dicer processing inactive.
Cc1ccc(C(=O)NC(Nc2cccc(C)n2)(C(F)(F)F)C(F)(F)F)cc1 was read as Dicer processing inactive.
Screening Cc1ccccc1NC1=NS(=O)(=O)c2ccccc21 returned Dicer processing inactive.
CCN(CC)C(=O)C1Sc2nnc(C)n2NC1c1ccc(OC)c(Br)c1 (configuration not stated) was read as Dicer processing inactive.
Screening CCOC(=O)N1CCC(Nc2nc(N3CCCC3)nc(N3CCCC3)n2)CC1 returned Dicer processing inactive.
`CN(C)c1ccc(/C=N/NS(=O)(=O)c2cc(Cl)c(Cl)cc2Cl)cc1` gave Dicer processing inactive.
Screening Cc1onc(-c2c(Cl)cccc2Cl)c1NC(=O)NNc1cc(Cl)ccc1Cl returned Dicer processing inactive.
For COc1ccc(OC)c(C2SCCN2S(=O)(=O)c2ccccc2)c1 (configuration not stated) the results were Dicer processing inactive.
`CCOC(=O)N/N=C/c1cccc(O)c1` gave Dicer processing inactive.
`CCN(CC)Cc1cc(O)c(CN(CC)CC)cc1O` gave Dicer processing inactive.
For COc1ccc(OCC2c3cc(OC)c(OC)cc3CCN2C(=O)c2cccc(Cl)c2)cc1 (configuration not stated) the results were Dicer processing inactive.
For O=C(CSc1nn2cnnc2s1)N(C1CCCCC1)C1CCCCC1 the results were Dicer processing inactive.
`O=C(CSc1ncn[nH]1)N1CCc2ccccc21` gave Dicer processing inactive.
For O=C1c2cccc3cccc(c23)C(=O)N1CC(=O)N1CCc2ccccc21 the results were Dicer processing 3.77.
Screening CCOC(=O)CC(=O)CSc1nc(N)c2c3c(sc2n1)CCCC3 returned Dicer processing 5.5.
`CSc1sc(/C(C)=N\O)c2c1/C(=N\O)CC(C)(C)C2` gave Dicer processing 5.6.
`Cc1cc2n(n1)C(c1ccc(Cl)cc1)Nc1c(C)cccc1-2` (configuration not stated) gave Dicer processing 3.76.
Screening Cc1ccc(Nc2ncnc3ccccc23)cc1C returned Dicer processing inactive.
For COc1ccc(C(=O)CSc2nc(C)cc(C)n2)cc1C the results were Dicer processing inactive.
For Nc1nonc1-c1nc2ccccc2n1CC(=O)Nc1ccc(F)cc1 the results were Dicer processing inactive.
`Nc1nnc(SCC(=O)N2CCc3ccccc3C2)s1` gave Dicer processing inactive.
For CCCC(=O)N(c1ccc2oc(=O)sc2c1)S(=O)(=O)c1ccc(C(=O)O)cc1 the results were Dicer processing inactive.
Screening Cc1cc(C)n2c(SCC(=O)O)nnc2n1 returned Dicer processing inactive.
Cn1c(N)c(C(=O)N/N=C/c2ccccc2)sc1=S was read as Dicer processing inactive.
Screening O=C1CC(c2ccccc2Cl)Cc2nc(N3CCc4ccccc43)ncc21 (configuration not stated) returned Dicer processing inactive.
O=C1CNC(=S)N1Cc1ccc(Cl)cc1 was read as Dicer processing inactive.
Screening CSc1nnc(S/C(C(C)=O)=C(/C)O)s1 returned Dicer processing inactive.
Screening Cc1onc(C(=O)NNC(=O)Nc2ccc(Cl)cc2)c1-c1csc(-c2ccccc2)n1 returned Dicer processing inactive.
CCOc1ccc2nc(NC3=NCN(CCN4CCOCC4)CN3)nc(C)c2c1 was read as Dicer processing inactive.
Screening Cc1ccc(NC(=O)/C=C/C(=O)Nc2ccc(C)c(Cl)c2)cc1Cl returned Dicer processing inactive.
`Cc1cc(C)cc(Oc2coc3cc(OC(C)C(=O)OCC(C)C)ccc3c2=O)c1` (configuration not stated) gave Dicer processing 3.6.

Assay outcomes from PubChem.
